Values without a mark were called inactive.
How the values were obtained:
Experiment in all cases: log2 ratio of Biotin-Ahx-Ub-VS probe labelling (fragment/DMSO); higher = less target engagement (more negative = stronger competition), active = hit call of the paper (q ≤ 0.05, log2 ratio ≤ -1)
Conditions in all cases: compound concentration: 200 uM; treatment time: 3 h
OTUD6B = biological target: T1, OTUD6B (UniProt Q8N6M0)
T1 sequence (whole entry): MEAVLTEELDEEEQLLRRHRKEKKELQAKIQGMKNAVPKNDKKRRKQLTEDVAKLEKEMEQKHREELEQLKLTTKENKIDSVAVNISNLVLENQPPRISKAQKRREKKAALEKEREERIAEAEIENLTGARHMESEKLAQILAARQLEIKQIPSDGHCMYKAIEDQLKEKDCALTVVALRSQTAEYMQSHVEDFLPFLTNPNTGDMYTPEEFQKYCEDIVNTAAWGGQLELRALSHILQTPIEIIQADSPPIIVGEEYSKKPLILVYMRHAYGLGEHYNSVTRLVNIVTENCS
In short: (§1)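 HEK293T lysate in Tris/CHAPS/IGEPAL buffer with protease inhibitors (495 µg per sample) was given fragment at 200 µM or vehicle for 3 h, in triplicate. It then received Biotin-Ahx-Ub-VS at 0.5 µM final for 1 h. Labelled DUBs were NeutrAvidin-enriched, digested with LysC and trypsin, and run by diaPASEF LC-MS/MS. Values are average log2 fragment/vehicle ratios by unpaired t-test on global-median-normalised Spectronaut quantities of proteins with ≥2 unique peptides.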

OTUD7B = biological target: T2, OTUD7B (UniProt Q6GQQ9)
T2 sequence (whole entry): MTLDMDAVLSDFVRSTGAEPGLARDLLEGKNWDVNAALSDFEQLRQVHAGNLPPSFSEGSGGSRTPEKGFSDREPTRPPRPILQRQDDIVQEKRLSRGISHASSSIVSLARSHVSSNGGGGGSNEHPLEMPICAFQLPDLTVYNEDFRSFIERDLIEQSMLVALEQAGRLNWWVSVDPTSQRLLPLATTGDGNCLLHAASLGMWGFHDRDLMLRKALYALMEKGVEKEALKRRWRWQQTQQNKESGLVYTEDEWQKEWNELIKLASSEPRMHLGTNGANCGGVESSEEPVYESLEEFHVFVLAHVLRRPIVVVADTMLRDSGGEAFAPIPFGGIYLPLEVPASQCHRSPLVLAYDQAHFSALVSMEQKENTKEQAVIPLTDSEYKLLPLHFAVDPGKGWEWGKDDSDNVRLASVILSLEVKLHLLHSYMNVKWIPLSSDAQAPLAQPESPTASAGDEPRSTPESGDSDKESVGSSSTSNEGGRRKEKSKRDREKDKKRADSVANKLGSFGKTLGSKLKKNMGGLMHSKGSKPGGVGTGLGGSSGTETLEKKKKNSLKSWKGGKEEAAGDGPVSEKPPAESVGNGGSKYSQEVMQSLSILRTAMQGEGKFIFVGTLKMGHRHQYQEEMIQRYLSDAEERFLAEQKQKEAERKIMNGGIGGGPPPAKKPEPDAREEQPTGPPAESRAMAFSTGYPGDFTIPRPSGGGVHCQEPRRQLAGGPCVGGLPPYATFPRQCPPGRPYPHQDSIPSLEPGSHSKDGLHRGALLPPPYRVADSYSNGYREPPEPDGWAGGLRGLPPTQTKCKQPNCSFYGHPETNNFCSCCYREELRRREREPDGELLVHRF
In short: as §1

PRPF8 = PRPF8 (UniProt Q6P2Q9)
In short: as §1

PSMD7 = biological target: T3, PSMD7 (UniProt P51665)
T3 sequence (whole entry): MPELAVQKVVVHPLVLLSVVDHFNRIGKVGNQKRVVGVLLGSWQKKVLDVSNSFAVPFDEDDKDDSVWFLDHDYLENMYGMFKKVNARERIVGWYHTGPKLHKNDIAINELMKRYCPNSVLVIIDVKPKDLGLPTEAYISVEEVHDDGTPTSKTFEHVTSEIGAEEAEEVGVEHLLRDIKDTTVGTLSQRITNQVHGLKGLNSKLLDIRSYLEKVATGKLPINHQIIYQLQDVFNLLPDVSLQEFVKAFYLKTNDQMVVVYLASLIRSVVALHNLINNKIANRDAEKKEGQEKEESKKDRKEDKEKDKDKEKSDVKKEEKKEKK
In short: as §1

UCHL1 = UCHL1 (UniProt P09936)
Chain of UCHL1 (P09936 whole entry, looked up): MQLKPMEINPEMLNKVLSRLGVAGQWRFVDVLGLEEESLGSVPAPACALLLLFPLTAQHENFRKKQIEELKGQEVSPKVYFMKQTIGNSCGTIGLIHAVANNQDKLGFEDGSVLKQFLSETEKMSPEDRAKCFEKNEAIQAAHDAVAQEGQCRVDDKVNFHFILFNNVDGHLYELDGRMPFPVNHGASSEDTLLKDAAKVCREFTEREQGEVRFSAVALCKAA
In short: as §1

UCHL3 = biological target: T4, UCHL3 (UniProt P15374)
T4 sequence (whole entry): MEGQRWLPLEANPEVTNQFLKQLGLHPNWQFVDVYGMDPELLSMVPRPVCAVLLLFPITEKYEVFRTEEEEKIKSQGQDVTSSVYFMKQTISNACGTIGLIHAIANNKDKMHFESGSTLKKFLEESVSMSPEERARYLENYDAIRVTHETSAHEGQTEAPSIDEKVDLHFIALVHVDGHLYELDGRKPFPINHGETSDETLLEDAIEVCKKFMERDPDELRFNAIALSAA
In short: as §1

UCHL5 = biological target: T5, UCHL5 (UniProt Q9Y5K5)
T5 sequence (whole entry): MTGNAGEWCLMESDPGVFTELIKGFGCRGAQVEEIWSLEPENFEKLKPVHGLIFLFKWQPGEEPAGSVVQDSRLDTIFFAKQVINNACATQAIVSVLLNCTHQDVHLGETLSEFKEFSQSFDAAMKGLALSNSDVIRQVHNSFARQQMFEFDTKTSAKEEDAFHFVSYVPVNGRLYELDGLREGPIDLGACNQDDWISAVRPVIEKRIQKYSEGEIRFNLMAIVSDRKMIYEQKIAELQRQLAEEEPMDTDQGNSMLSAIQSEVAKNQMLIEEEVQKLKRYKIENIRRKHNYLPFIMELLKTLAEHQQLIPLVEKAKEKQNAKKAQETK
In short: as §1

USP10 = USP10 (UniProt Q14694)
Chain of USP10 (Q14694 whole entry): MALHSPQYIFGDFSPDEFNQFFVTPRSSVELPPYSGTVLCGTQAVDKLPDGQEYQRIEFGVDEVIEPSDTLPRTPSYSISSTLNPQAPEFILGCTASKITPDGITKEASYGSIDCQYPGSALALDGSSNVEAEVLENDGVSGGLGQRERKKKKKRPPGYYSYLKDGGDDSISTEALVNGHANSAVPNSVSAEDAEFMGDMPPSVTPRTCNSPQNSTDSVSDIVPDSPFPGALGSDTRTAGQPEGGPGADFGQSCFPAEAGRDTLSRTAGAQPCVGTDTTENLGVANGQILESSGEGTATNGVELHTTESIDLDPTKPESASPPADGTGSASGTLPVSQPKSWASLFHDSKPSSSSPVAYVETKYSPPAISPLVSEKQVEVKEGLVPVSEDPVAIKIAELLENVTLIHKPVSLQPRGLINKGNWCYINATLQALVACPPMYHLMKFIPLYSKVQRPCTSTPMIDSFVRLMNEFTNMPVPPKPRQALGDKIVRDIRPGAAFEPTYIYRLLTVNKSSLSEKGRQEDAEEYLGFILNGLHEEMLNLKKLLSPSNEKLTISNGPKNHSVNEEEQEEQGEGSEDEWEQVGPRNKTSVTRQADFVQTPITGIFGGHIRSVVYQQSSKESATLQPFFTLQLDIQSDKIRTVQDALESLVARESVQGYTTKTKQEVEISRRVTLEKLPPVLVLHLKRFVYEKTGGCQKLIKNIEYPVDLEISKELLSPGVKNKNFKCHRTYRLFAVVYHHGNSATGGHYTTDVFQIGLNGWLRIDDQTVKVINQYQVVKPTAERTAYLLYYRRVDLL
In short: as §1

USP15 = biological target: T6, USP15 (UniProt Q9Y4E8)
T6 sequence (whole entry): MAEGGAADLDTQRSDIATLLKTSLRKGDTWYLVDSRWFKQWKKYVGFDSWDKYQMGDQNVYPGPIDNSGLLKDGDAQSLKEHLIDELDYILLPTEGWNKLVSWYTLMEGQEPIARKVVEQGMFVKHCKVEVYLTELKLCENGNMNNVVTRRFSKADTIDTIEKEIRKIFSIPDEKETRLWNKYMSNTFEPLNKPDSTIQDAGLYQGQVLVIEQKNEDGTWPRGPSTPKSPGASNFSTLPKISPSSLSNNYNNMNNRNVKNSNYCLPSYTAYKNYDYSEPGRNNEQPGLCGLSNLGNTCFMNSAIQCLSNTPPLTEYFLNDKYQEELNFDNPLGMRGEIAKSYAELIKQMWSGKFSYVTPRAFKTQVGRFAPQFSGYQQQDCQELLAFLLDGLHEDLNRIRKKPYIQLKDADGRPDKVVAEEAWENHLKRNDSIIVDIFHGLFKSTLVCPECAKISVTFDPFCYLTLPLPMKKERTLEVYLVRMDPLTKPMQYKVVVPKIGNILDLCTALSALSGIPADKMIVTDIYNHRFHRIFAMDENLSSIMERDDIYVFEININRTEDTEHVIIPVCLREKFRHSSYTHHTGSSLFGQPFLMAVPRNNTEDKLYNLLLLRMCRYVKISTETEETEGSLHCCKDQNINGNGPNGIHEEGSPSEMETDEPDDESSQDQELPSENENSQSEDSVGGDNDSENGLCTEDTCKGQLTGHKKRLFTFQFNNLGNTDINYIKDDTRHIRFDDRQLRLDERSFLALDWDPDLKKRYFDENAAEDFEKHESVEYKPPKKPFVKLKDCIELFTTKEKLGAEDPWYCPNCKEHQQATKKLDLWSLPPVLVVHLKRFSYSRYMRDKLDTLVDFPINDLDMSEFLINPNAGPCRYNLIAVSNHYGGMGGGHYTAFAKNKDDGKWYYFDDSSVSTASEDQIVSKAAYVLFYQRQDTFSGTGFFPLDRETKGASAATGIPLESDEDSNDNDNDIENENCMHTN
In short: as §1

USP16 = USP16 (UniProt Q9Y5T5)
Chain of USP16 (Q9Y5T5 whole entry, looked up): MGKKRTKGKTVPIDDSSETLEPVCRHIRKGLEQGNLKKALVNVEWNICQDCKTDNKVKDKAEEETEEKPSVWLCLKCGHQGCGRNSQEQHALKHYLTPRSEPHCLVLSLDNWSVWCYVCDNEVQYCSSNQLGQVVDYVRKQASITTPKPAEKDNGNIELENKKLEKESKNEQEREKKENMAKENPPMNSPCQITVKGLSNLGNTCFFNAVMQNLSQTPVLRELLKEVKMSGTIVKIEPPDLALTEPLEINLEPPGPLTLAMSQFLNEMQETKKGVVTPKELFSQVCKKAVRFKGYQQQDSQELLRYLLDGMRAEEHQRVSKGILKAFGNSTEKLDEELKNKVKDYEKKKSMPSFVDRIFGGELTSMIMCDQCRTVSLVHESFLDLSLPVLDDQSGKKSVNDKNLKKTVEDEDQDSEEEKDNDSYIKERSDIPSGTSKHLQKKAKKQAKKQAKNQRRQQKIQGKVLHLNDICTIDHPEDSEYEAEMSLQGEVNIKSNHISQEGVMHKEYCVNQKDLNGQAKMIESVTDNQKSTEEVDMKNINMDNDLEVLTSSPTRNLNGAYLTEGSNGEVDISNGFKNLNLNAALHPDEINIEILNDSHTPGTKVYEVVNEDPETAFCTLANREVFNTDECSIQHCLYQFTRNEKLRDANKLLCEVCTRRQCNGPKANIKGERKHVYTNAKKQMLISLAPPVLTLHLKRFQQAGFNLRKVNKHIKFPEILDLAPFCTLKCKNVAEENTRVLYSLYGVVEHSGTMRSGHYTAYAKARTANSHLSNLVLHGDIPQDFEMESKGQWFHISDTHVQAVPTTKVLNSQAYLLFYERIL
In short: as §1

## O=C(CCl)N1CCC[C@@H]1c1ccon1
OTUD6B
  log2 ratio of Biotin-Ahx-Ub-VS probe labelling: -0.245
OTUD7B
  log2 ratio of Biotin-Ahx-Ub-VS probe labelling: -0.356
PRPF8
  log2 ratio of Biotin-Ahx-Ub-VS probe labelling: 0.0558
PSMD7
  log2 ratio of Biotin-Ahx-Ub-VS probe labelling: -0.283
UCHL1
  log2 ratio of Biotin-Ahx-Ub-VS probe labelling: -1.49 (active)
UCHL3
  log2 ratio of Biotin-Ahx-Ub-VS probe labelling: 0.0429
UCHL5
  log2 ratio of Biotin-Ahx-Ub-VS probe labelling: -0.401
USP10
  log2 ratio of Biotin-Ahx-Ub-VS probe labelling: -0.0611
USP15
  log2 ratio of Biotin-Ahx-Ub-VS probe labelling: -0.228
USP16
  log2 ratio of Biotin-Ahx-Ub-VS probe labelling: -0.0988

From the supplement of paper PMC11732987, “Enantioselective OTUD7B fragment discovery through chemoproteomics screening and high-throughput optimisation” (Communications Chemistry, 2025)
